Reference: PubChem BioAssay AID1878 (Sanford-Burnham Center for Chemical Genomics, 2009)
In all, about 1,000 compounds went through this assay and about 200 (20%) were called active. Cut-off read from the data, not from the text of the source: active = inhibition above about 55%; inactive = the rest. A selection follows. Measured potencies and affinities stand elsewhere.

Target: Dual specificity protein phosphatase 3 (Homo sapiens) (UniProt P51452)
Experiment: VHR1 phosphatase inhibitors, biochemical (AID 1878)
Details: recombinant VHR phosphatase, fluorogenic substrate; at 13.3 µM; stronger effect = higher value

Sequence of Dual specificity protein phosphatase 3 (Homo sapiens) (P51452 whole entry, looked up): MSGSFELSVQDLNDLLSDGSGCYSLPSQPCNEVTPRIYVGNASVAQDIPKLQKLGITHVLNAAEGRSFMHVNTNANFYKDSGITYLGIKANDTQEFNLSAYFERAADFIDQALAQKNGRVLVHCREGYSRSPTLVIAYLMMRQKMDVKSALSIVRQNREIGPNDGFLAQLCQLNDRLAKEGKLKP

| SMILES | inhibition |
| --- | --- |
| COc1ccccc1N1CCN(C2CCCN(C(=O)CCC(=O)N(C)C)C2)CC1 (stereo not given) | -13.2% (inactive) |
| Cc1ccc(-c2nc3ccccc3s2)cc1NC(=O)c1cc(-n2cnnc2)ccc1Cl | 63.4% (active) |
| C=CCn1c(SCC(=O)c2c(C)[nH]c3ccccc23)nnc1-c1ccncc1 | 35.6% (inactive) |
| CSc1ccc(NC(=O)N2CCN(c3nc4ccccc4s3)CC2)cc1 | 5% (inactive) |
| Cc1ccc2oc(C(=O)N3CCN(C)C[C@@H]3C(C)C)c(C)c2c1 | -13.8% (inactive) |
| O=C(O)CN1C(=O)/C(=C2\C(=O)N(Cc3ccccc3Cl)c3ccccc32)SC1=S | 96.7% (active) |
| COc1ccc(CCC(=O)NNC(=O)Nc2ccc(OC)c(OC)c2)cc1 | 1.3% (inactive) |
| COc1ccc(CCN(C)CC(O)COc2ccc(C(C)=O)cc2OC)cc1OC (stereo not given) | -11.9% (inactive) |
| Cc1ccc2nc(N3CCN(C)CC3)c(C=O)c(=O)n2c1 | 2.4% (inactive) |
| CCN(CC)CCCNc1oc(-c2ccccc2[N+](=O)[O-])nc1C#N | 22.5% (inactive) |
| CCC(=O)N1CCc2cc(S(=O)(=O)NCCc3ccc(S(N)(=O)=O)cc3)ccc21 | 0.3% (inactive) |
| CC1CC(C)CN(CCCNC(=O)C2CCCN(S(=O)(=O)N3CC(C)CC(C)C3)C2)C1 (stereo not given) | 20.9% (inactive) |
| CCOc1cc2[nH]c(=S)n(Cc3ccc(C(=O)NCCN(CC)CC)cc3)c(=O)c2cc1OCC | -9.2% (inactive) |
| O=C(c1cc(F)c(F)c(F)c1F)N1CCN(Cc2ccc3c(c2)OCO3)CC1 | -6.3% (inactive) |
| CN1C(C)(C)CC(NC(=O)c2ccco2)CC1(C)C | -4.7% (inactive) |
| CC(Cc1n[nH]c(=S)n1N)c1ccccc1 (stereo not given) | -2.8% (inactive) |
| COCCN(CC1CCCN(C2Cc3ccccc3C2)C1)C(=O)CSC (stereo not given) | -11.6% (inactive) |
| CCCN1C2CCCC1CC(NC(=O)NC13CC4CC(CC(C4)C1)C3)C2 (stereo not given) | 25.2% (inactive) |
| Cn1nc(-c2ccc(C(=O)Nc3ccc(F)cc3)cc2)c2ccccc2c1=O | 96.2% (active) |
| CCCCn1c(N)c(N(CCOC)C(=O)c2cc(S(=O)(=O)N3CCCCC3)ccc2Cl)c(=O)[nH]c1=O | -7.9% (inactive) |
| Cc1ccc2c(c1)N(CC(=O)NCCCN1CCCCC1C)C(=O)c1cccnc1O2 (stereo not given) | -7.1% (inactive) |
| COc1ccc(C(=O)N2CCN(CCNC(=O)C(=O)Nc3ccc(Br)cc3)CC2)cc1 | 1.9% (inactive) |
| O=C(COc1ccccc1)Nc1ccncc1Cl | 8.7% (inactive) |

| SMILES | inhibition |
| --- | --- |
| CCc1ccc(/C=C/c2c([N+](=O)[O-])c(=O)n(C)c(=O)n2C)cc1 | 3.6% (inactive) |
| CC(C)Cn1c(=O)c2ccccc2n2c(CCC(=O)NC3CCN(Cc4ccccc4)CC3)nnc12 | 17.9% (inactive) |
| COc1ccc(C(=O)NCc2ccc(N3CCN(C)CC3)cc2)cc1 | 21.1% (inactive) |
| COc1cccc(NC(=O)NCCN2CCCCC2)c1 | -15.8% (inactive) |
| Cc1c(C)c2cc(Cl)c(OCC(=O)NC3CC(C)(C)NC(C)(C)C3)cc2oc1=O | -11.9% (inactive) |
| O=C1C(Cl)=C(N2CCOCC2)C(=O)N1c1ccccc1F | -7.3% (inactive) |
| O=C(O)CSc1cc(NS(=O)(=O)c2cccc([N+](=O)[O-])c2)c2ccccc2c1O | 1.4% (inactive) |
| CC(C)(C)NC(=O)N1CCN(c2ncccc2C(F)(F)F)CC1 | -1.3% (inactive) |
| CN(C)c1ccc(NC(=O)Nc2ccc3c(c2)nnn3C)cc1 | 38.6% (inactive) |
| COc1ccc(NCCC(O)c2ccc(Cl)cc2)cc1 (stereo not given) | -2% (inactive) |
| COc1ccc(C(CC(=O)Nc2ncccc2C)N2Cc3ccccc3C2=O)cc1 (stereo not given) | -9.5% (inactive) |
| CN(C)C(=O)/C(=C/c1ccc(-c2cccc([N+](=O)[O-])c2)o1)NC(=O)c1ccccc1 | 1.2% (inactive) |
| O=C(NN1C(=O)C2C(C1=O)C1C=CC2C12CC2)c1ccccc1 (stereo not given) | 3.2% (inactive) |
| CCOc1cc(/C=C(\C#N)C(=O)Nc2ccccc2C(=O)O)ccc1OC(=O)c1ccc(C)cc1 | 87.8% (active) |
| Nc1nc(-c2cc(O)ccc2[N+](=O)[O-])cc(-c2ccccc2)c1[N+](=O)[O-] | 80.5% (active) |
| COc1ccc(Br)cc1S(=O)(=O)N1CCCc2ccccc21 | -6.5% (inactive) |
| Cc1c(C)n(C)c2ccc(C(=O)NCCCN3CCCCC3C)cc12 (stereo not given) | -11% (inactive) |
| CCCC(NC(=O)Cc1c(C)c2cc3c(C)c(C)oc3c(C)c2oc1=O)C(=O)N[C@@H](Cc1ccccc1)C(=O)O (stereo not given in full) | 68.8% (active) |
| CSc1nsc2nc(=O)c(/C=C3\C(C)=Nc4ccccc43)c(N)n12 | 7.5% (inactive) |
| O=C1CN(c2ccc(F)cc2)C(=S)N1c1ccccc1 | 4.8% (inactive) |
| O=C(Nc1cccc(F)c1)c1ccc2ncsc2c1 | -14.9% (inactive) |
| O=C(NC(=S)Nc1ccc(CN2CCCCC2)cc1)c1cccc(OCc2ccccc2)c1 | -29.4% (inactive) |
| CCOC(=O)c1cc(/C(C)=N/OC(=O)c2ccc(C(C)(C)C)cc2)on1 | 0.2% (inactive) |

| SMILES | inhibition |
| --- | --- |
| COc1ccc(NC2CCCN(C(=O)CCN3CCOCC3)C2)cc1 (stereo not given) | 2.8% (inactive) |
| COC(=O)c1cccc(CSC(=S)N2CCCC2)c1 | -7.9% (inactive) |
| Cc1[nH][nH]c(=O)c1C(c1cc(Br)ccc1O)c1c(C)[nH][nH]c1=O | 3.3% (inactive) |
| Cc1[nH]c(=O)[nH]c(=O)c1S(=O)(=O)Nc1ccc(Br)cc1F | 4.3% (inactive) |
| O=C(CNS(=O)(=O)c1cccc(Br)c1)NCC1CCCCC1 | 11.2% (inactive) |
| Cc1ccc(NC(=S)c2ccc3ccccc3n2)c(C)c1 | 5.5% (inactive) |
| COc1ccc(/C=C2\N=C(C)OC2=O)cc1OC | -5.7% (inactive) |
| CCc1nnc(NC(=O)CCNC(=O)c2ccco2)s1 | -5.4% (inactive) |
| CC1(C)CC(NC(=O)c2cccc(Cl)c2)CC(C)(C)N1 | 2.3% (inactive) |
| CCCCNC(=O)c1cn(C)c2ccc(S(=O)(=O)N3CCCC3)cc2c1=O | -4% (inactive) |
| Cc1cc(N2CCN(c3ncccn3)CC2)nc2c(C)cccc12 | 3.7% (inactive) |
| O=C1CCCN1CCCNC(=S)Nc1ccc(F)cc1 | 48.6% (inactive) |
| O=C(CCN1C(=O)/C(=C\C=C\c2ccccc2)SC1=S)Nc1ccc(C(=O)O)cc1 | 98.7% (active) |
| CS(=O)(=O)NN1C(=O)c2ccccc2NC1c1ccccc1F (stereo not given) | -7.9% (inactive) |
| O=C(Cn1c2ccccc2c(=O)c2ccccc21)N/N=C/c1cc([N+](=O)[O-])ccc1N1CCCCCC1 | 99.4% (active) |
| COc1ccc(/C=N/N=C2/NC(=O)C(CC(=O)O)S2)cc1OCc1ccc(Cl)cc1Cl (stereo not given) | 95.9% (active) |
| CCN1CCN(Cc2nnc(-c3ccc(C)cc3)o2)CC1 | -3.3% (inactive) |
| CN(Cc1ccccn1)C(=O)C1CCC(=O)N(CCc2ccc(Cl)cc2)C1 (stereo not given) | -11.4% (inactive) |
| CC1CC(C)CN(CCCNC(=O)Cn2cccc2C(=O)c2ccccc2)C1 (stereo not given) | -12.8% (inactive) |
| O=C(NC(=S)Nc1ccccc1N1CCCC1)c1ccccc1Br | -1.6% (inactive) |
| CCCCCC#CCC#CCC#CCC#CCCCC(=O)O | 94.6% (active) |
| Cc1ccc(N=Nc2cc(C)ccc2O)c(C)c1 | 0.1% (inactive) |
| CS(=O)(=O)C1=NSC2=NC(=O)/C(=C\c3cccn3-c3ccc(Cl)cc3)C(=N)N21 | 86.4% (active) |

| SMILES | inhibition |
| --- | --- |
| O=C(CCCCCN1C(=O)[C@@H]2Cc3ccccc3CN2C1=O)Nc1ccccc1F | 11% (inactive) |
| COCCn1c(SCC(=O)N2CCCC(C)C2)nnc1-c1ccco1 (stereo not given) | -3.4% (inactive) |
| O=C1NN(c2ccccc2)C(=O)/C1=C\c1ccccc1 | 5.2% (inactive) |
| Cc1ccc(-n2nc3c(=O)n(CCCC(=O)NC4CCC(C)CC4)nc(C)c3c2C)cc1 (stereo not given) | 23.9% (inactive) |
| CC(=O)c1ccc(NC(=O)c2ccc3nc(-c4ccco4)c(-c4ccco4)nc3c2)cc1 | 92.7% (active) |
| O=C(Nc1ccccc1C(=O)O)c1ccc2c(c1)C(=O)N(c1cccc([N+](=O)[O-])c1)C2=O | 2.4% (inactive) |
| O=C(NCCc1cnc[nH]1)Nc1cccc(C(F)(F)F)c1 | -4.7% (inactive) |
| Cc1cc2nc(/C=C/c3nc4cc(C)c(C)cc4[nH]3)[nH]c2cc1C | 82.4% (active) |
| CCn1c(=O)n(CC)c2cc(N3CCCC3)c(NC(=O)c3ccccc3F)cc21 | -2.4% (inactive) |
| CC(C)C(=O)N1CCC(n2nccc2NC(=O)CCc2ccccc2)CC1 | -2.1% (inactive) |
| Cc1ccccc1C(=O)NC[C@@H]1CCCN2CCCC[C@H]12 | -3.5% (inactive) |
| CC(C(=O)NCCCc1ccccc1)n1cccc1C(=O)c1ccccc1 (stereo not given) | 17.1% (inactive) |
| Clc1ccc2ccc3cccnc3c2n1 | -16.7% (inactive) |
| CCCN1C2CCCC1CC(NC(=O)c1ccc(C(C)(C)C)cc1)C2 (stereo not given) | -2.3% (inactive) |
| CCOc1c(Br)cc(C(=O)N2CCCN(C)CC2)cc1OC | 2.9% (inactive) |
| COc1ccc2c(c1)c(C(=O)N/N=C/c1ccc(OC)c(OC)c1)c(C)n2C | -4.6% (inactive) |
| CN1CCCN(C(=O)c2cccc(Cl)c2)CC1 | -8.6% (inactive) |
| O=S(=O)(NC(=NCc1ccccc1)c1ccccc1)c1ccccc1 | -7.7% (inactive) |
| CCOc1ccccc1NC(=O)Nc1cc(C(=O)O)ccc1C | -10.9% (inactive) |
| CCOCCCNC(=O)C1CC(=O)N(CCc2ccccc2)C1 (stereo not given) | 15% (inactive) |
| CC(C)CCNC(=O)CN(C(=O)CCC(=O)Nc1ccccn1)c1ccc2c(c1)OCCO2 | 5.2% (inactive) |
